Inconclusive results are not listed. Active and inactive are the calls of the source. The calls were made as follows: active = hit-call score of the fitted dose curve at least 0.9, where 1 is the maximum; inconclusive = response in the unintended direction; inactive = score below 0.9.
Columns and labels:
[1] = TOX21_p53_BLA_p2_viability: Viability Assessment in the Tox21 HCT-116 p53 Agonism Beta-lactamase Assay, Phase 2 (AID 2283591);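 also: actives lower the ATP signal meaning cytotoxicity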
Outline: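 HCT116 p53-bla cells, 4000/well, dosed after 5 h plating (217-fold dilution of DMSO stocks) and incubated 16 h at 37C. Viability taken as cellular ATP by CellTiter-Glo luminescence after 30 min RT; signal loss marks cytotoxicity.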

[2] = target: Cellular tumor antigen p53 (Homo sapiens) (UniProt P04637); assay: TOX21_p53_BLA_p2_ratio: Tox21 HCT-116 p53 Agonism Beta-lactamase Assay, Ratio, Phase 2 (AID 2283592)
Sequence of Cellular tumor antigen p53 (Homo sapiens) (P04637 whole entry, looked up): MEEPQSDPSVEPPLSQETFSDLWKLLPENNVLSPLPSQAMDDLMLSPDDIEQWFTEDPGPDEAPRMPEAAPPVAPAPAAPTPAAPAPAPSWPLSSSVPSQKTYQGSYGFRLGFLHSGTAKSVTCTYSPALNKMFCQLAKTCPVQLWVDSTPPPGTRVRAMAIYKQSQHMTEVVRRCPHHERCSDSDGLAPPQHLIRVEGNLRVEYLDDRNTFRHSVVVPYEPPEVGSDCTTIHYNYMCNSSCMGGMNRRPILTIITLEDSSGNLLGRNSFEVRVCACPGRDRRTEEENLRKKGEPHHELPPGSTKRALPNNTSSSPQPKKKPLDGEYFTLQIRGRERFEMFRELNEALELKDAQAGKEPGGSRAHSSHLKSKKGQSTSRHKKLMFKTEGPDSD
Outline: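 Readout: blue/green (460/530 nm) FRET emission ratio after 2 h CCF4-AM loading at room temperature, excitation 405 nm. HCT116 p53 bla cells, 16 h compound exposure at 37C, 5% CO2; agonist direction fitted against DMSO baseline.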

[3] = TOX21_p53_BLA_p3_viability: Viability Assessment in the Tox21 HCT-116 p53 Agonism Beta-lactamase Assay, Phase 3 (AID 2283593);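 also: cells exposed to compound for 16 h before reading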
Outline: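 HCT116 cells, 4000/well, dosed 5 h after plating by pin transfer (217-fold dilution from DMSO stock) and incubated 16 h at 37C, 5% CO2. Viability read as ATP luminescence with CellTiter-Glo after 30 min at room temperature.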

[4] = target: Cellular tumor antigen p53 (Homo sapiens) (UniProt P04637); assay: TOX21_p53_BLA_p3_ratio: Tox21 HCT-116 p53 Agonism Beta-lactamase Assay, Ratio, Phase 3 (AID 2283596)
Outline: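 Cells were seeded at 4000/well, rested 5 h at 37C, then dosed with DMSO compound solutions (217-fold dilution) for 16 h. CCF4-AM substrate was loaded for 2 h at room temperature, and the 460/530 nm emission ratio was fitted for gain of signal versus DMSO.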

[5] = TOX21_p53_BLA_p4_viability: Viability Assessment in the Tox21 HCT-116 p53 Agonism Beta-lactamase Assay, Phase 4 (AID 2283597);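 also: hits lower the luminescence signal meaning cytotoxicity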
Outline: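 ATP content by CellTiter-Glo luminescence, 30 min RT, read after the beta-lactamase ratio step. Cells: HCT116, 4000/well, compound added after 5 h, exposure 16 h at 37C. Signal loss = reduced viability.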

[6] = target: Cellular tumor antigen p53 (Homo sapiens) (UniProt P04637); assay: TOX21_p53_BLA_p5_ratio: Tox21 HCT-116 p53 Agonism Beta-lactamase Assay, Ratio, Phase 5 (AID 2283599)
Outline: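 HCT-116 p53-bla cells (4000/well) plated 5 h, dosed with compound (217-fold DMSO dilution) for 16 h at 37 C; CCF4-AM substrate 2 h at room temperature. Activity is the 460/530 nm emission ratio (405 nm excitation), fitted in gain-of-signal direction versus DMSO.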

[7] = target: Cellular tumor antigen p53 (Homo sapiens) (UniProt P04637); assay: TOX21_p53_BLA_p4_ratio: Tox21 HCT-116 p53 Agonism Beta-lactamase Assay, Ratio, Phase 4 (AID 2283601)
Outline: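 HCT-116 p53 beta-lactamase reporter cells (4000/well) preincubated 5 h, then compound (217-fold dilution of DMSO stock) for 16 h at 37C. CCF4-AM substrate added 2 h at room temperature; 460/530 nm emission ratio fitted upward versus DMSO.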

PGR (gene 5241) [8] = target: PGR (gene 5241) (UniProt P06401); assay: TOX21_PR_BLA_Followup_Antagonist_ratio: Tox21 HEK293 Progesterone Receptor (PR) Antagonism Beta-lactamase Follow-Up Assay, Ratio (AID 2283934)
Sequence of PGR (gene 5241) (P06401 whole entry, looked up, the tested form may be a part): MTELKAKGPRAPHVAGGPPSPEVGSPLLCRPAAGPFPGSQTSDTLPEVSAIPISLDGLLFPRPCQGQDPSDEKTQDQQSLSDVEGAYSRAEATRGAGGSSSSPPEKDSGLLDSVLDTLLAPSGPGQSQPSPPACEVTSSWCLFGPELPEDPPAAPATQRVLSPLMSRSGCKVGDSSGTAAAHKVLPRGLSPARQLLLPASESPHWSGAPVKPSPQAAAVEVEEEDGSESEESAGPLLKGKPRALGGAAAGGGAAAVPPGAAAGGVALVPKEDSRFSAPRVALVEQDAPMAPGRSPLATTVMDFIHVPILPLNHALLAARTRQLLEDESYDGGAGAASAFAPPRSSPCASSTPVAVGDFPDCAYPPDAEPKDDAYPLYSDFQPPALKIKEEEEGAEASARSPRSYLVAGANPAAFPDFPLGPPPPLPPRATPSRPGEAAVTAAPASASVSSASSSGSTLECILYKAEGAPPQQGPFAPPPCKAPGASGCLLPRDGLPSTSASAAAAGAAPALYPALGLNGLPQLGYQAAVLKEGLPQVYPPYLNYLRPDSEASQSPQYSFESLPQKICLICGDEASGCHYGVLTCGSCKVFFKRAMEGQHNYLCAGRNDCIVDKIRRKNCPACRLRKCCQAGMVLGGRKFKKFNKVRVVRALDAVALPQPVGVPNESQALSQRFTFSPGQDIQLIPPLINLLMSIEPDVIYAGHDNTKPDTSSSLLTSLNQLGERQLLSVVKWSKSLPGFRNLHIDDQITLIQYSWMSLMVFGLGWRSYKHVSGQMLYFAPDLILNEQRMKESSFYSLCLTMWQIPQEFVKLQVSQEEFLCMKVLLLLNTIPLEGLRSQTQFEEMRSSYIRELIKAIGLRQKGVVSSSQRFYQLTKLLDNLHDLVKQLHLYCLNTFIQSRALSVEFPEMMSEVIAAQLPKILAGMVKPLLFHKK
Outline: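 Read-out: blue/green beta-lactamase FRET ratio (cleaved ch2 over uncleaved ch1), fitted relative to DMSO baseline. Cells: PR-UAS-bla HEK293T, GAL4-UAS reporter, stimulated with 1 nM R5020 final; 16 hr compound exposure, 37C.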

[9] = TOX21_PR_BLA_Followup_Agonist_viability: Viability Assessment in the Tox21 HEK293 Progesterone Receptor (PR) Agonism Beta-lactamase Follow-Up Assay (AID 2283935);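 also: signal loss means lower viability so actives are cytotoxic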
Outline: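 Luminescent ATP quantitation (CellTiter-Glo, 30 min, room temperature) in the same wells as the beta-lactamase read, on PR-UAS-bla HEK293T cells exposed to compound for 16 hr at 37C in 2% charcoal-stripped serum.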

[10] = TOX21_PR_BLA_Followup_Antagonist_viability: Viability Assessment in the Tox21 HEK293 Progesterone Receptor (PR) Antagonism Beta-lactamase Follow-Up Assay (AID 2283936);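 also: cells exposed to compound with R5020 agonist for 16 h; hits lower the luminescence signal meaning cytotoxicity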
Outline: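 PR-UAS-bla HEK293T cells in medium with 2% charcoal-stripped FBS were treated with compounds plus R5020 for 16 hr at 37C. After the beta-lactamase read, CellTiter-Glo was added to the same wells and luminescence read after 30 min at room temperature.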

PGR (gene 5241) [11] = target: PGR (gene 5241) (UniProt P06401); assay: TOX21_PR_LUC_Followup_Antagonist: Tox21 HEK293 Progesterone Receptor (PR) Antagonism Luciferase Follow-Up Assay (AID 2283938);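 also: curve fitted upward as signal gain over DMSO baseline despite antagonist label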
Outline: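 Luminescence from ONE-Glo reagent, measured after 30 min at room temperature, served as readout. Cells (HEK293 carrying PR-A-luc) had been treated 16 h at 37C with DMSO-dissolved compounds. Activity was fitted against DMSO controls.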

[12] = TOX21_PR_LUC_Followup_Agonist_viability: Viability Assessment in the Tox21 HEK293 Progesterone Receptor (PR) Agonism Luciferase Follow-Up Assay (AID 2283941);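 also: loss of signal means cytotoxicity so actives lower viability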
Outline: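 Cytotoxicity counter-screen: ATP content by CellTiter-Glo luminescence, loss of signal = reduced viability. HEK293-PR-A-luc, 3,000 cells/well, compound exposure 16 h, 37C.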

[13] = target: Thyroid hormone receptor alpha (Rattus norvegicus) + Thyroid hormone receptor beta (Rattus norvegicus) (UniProt P18113+P63059); assay: TOX21_TR_LUC_GH3_Antagonist_Followup: Tox21 GH3 Thyroid Hormone Receptor Antagonism Luciferase Follow-Up Assay (AID 2283942)
Outline: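 Luminescence read-out (ONE-Glo, 30 min at room temperature) in GH3 reporter cells challenged with 1.0 nM T3 final. Compounds ran at 92 uM to 5nM over 15 concentrations for 24 h; DMSO served as negative control and baseline.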

THRB (gene 7068) = THRB (gene 7068) (UniProt P10828); assay: TOX21_TRB_BLA_Antagonist_Followup_ratio: Tox21 Thyroid Hormone Receptor beta Antagonism Beta-lactamase (BLA) Follow-Up Assay, Ratio (AID 2283958)
Sequence of THRB (gene 7068) (P10828 whole entry, looked up, the tested form may be a part): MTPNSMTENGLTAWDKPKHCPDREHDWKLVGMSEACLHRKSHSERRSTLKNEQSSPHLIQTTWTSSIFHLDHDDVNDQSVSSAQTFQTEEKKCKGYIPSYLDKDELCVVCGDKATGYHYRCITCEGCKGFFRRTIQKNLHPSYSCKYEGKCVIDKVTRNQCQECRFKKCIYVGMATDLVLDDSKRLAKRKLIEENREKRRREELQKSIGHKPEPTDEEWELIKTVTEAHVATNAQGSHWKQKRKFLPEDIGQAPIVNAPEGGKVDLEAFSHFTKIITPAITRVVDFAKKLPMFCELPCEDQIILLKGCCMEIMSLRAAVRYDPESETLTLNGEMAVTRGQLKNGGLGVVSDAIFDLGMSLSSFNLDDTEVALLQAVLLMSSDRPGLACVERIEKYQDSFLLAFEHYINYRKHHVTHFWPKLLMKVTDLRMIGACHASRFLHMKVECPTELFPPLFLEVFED
Outline: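 Read-out: blue/green (460:530 nm) ratio of cleaved to uncleaved CCF4-AM after 2 h at room temperature, fitted against DMSO baseline. HEK293T UAS-bla cells carrying GAL4-human TRβ LBD were exposed 18 h, 37C/5% CO2.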

[14] = TOX21_TRB_BLA_Antagonist_Followup_viability: Viability Assessment in the Tox21 Thyroid Hormone Receptor beta Antagonism Beta-lactamase (BLA) Follow-Up Assay (AID 2283961)
Outline: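 Viability read as CellTiter-Glo ATP luminescence (loss of signal = cytotoxicity) in the same plates as the TRβ-bla readout. TRβ-LBD/GAL4 UAS-bla HEK293T cells were exposed to compounds, 11 concentrations in triplicate, for 18 h at 37C/5% CO2.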

Measured: outcome

C=CC[C@]1(O)CC[C@H]2[C@@H]3CCC4=CC(=O)CCC4=C3C=C[C@@]21C
inactive: all assays above

Source: PubChem BioAssay (EPA / NIEHS)
